DNA FID counter = counter-screen for HCV NS3 helicase inhibitors: DNA intercalator displacement | AID 1845 | DNA fluorescent intercalator displacement, fluorescence | 290,000 tested, 0.17% active | inhibition, % at 7.9 µM; in the data active = inhibition above about 37%;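 note: higher means more ethidium bromide displaced from hairpin DNA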
PfM18AAP inh = blocks P. falciparum M18 aspartyl aminopeptidase. recombinant PfM18AAP, H-Glu-NHMec fluorogenic cleavage. inhibition, % at 7.35 µM. 290,000 tested, 1.2% active. AID 1822;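 active = inhibition above the campaign mean inhibition over all tested compounds plus 3 SD, cut at about 28% in these data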
Kir21 inh = blocks the mouse Kir2.1 inward-rectifier potassium channel; P35561; HEK293-Kir2.1, FluxOR thallium flux fluorescence; stronger effect = lower value; B-score at 10 µM; 310,000 tested, 0.85% active; AID 1672;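 active = fluorescence ratio B-score at or below minus 3 SD of library scores, with starting-brightness B-score within 2 SD, cut at about -4.2 in these data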;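 note: channel flux triggered by added potassium and thallium sulfate stimulus; B-score of peak minus minimum fluorescence over baseline after thallium stimulus; more negative B-score means stronger Kir2.1 block with less thallium influx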
Rce1 inhib = inhibitors of yeast Ras-converting enzyme | Q03530 | yeast membranes, quenched prenylated peptide cleavage fluorescence | calls only | 290,000 tested, 0.27% active;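 active = fall in fluorescence gain of 50% or more versus controls, with final raw signal at or below 3038400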
Target sequence (Q03530 whole entry, looked up): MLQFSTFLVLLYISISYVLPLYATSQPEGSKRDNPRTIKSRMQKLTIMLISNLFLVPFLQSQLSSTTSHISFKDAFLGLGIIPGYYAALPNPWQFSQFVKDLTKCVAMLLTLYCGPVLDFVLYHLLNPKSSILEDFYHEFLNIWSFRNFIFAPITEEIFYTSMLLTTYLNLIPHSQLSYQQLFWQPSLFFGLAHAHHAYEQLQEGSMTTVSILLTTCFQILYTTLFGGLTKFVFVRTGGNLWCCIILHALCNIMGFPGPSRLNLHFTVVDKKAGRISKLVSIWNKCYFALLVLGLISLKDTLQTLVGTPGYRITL
hERG ctr = blocks human hERG, in counter-screen for Kir2.1 inhibitors | shares compounds with Kir21 inh | hERG-expressing cells, thallium flux | inhibition, % at 10 µM | 320 tested, 20% active;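 note: host cells are CHO cells stably expressing hERG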
KCNK9 inh = selectivity of Kir2.1 inhibitors: effect on human KCNK9. shares compounds with Kir21 inh. KCNK9-expressing cells, ion flux inhibition. inhibition, % at 10 µM. 320 tested, 5% active. AID 2329
Kir21 ephys inh = inhibitors of mouse Kir2.1 potassium channel; shares compounds with Kir21 inh; Kir2.1 cells, automated patch-clamp current inhibition; inhibition, % at 25 µM; 320 tested, 71% active
Each line names hits and unclear results; the compound was inactive in the other large screens (follow-up assays come after a bar, where shown). The list is not random: actives were taken first. Their share in the collection is about 2.3%. Unless noted, the rule behind the calls is not given here.

CCOc1ccc(NC(=O)CN(C)C(=O)c2cn(-c3ccc(F)cc3)nc2-c2cccc(OC)c2)cc1OCC	none (no result: DNA FID counter, PfM18AAP inh)
CC(=O)c1sc(C(=O)O)c(-c2ccco2)c1-c1ccco1	PfM18AAP inh 30 (no result: Rce1 inhib)
Cc1ccc(C(CCNC(C)c2cccs2)c2ccco2)cc1 (configuration not stated)	Kir21 inh -8.39 | hERG ctr 62.0% | KCNK9 inh inactive | Kir21 ephys inh inactive
O=[N+]([O-])c1ccc(N/N=C\c2cccn2-c2ccccc2)nc1	PfM18AAP inh 47
CCCN(C(=O)c1cn(-c2ccccc2)nc1-c1ccc(OC)cc1)C1CCS(=O)(=O)C1 (configuration not stated)	none (no result: DNA FID counter, PfM18AAP inh)
O=S(=O)(Nc1ccccc1N1CCOCC1)c1ccc(F)c(Cl)c1	Kir21 inh -12 | hERG ctr inactive | KCNK9 inh inactive | Kir21 ephys inh 2.6%
O=C(NCCO)Nc1ccc2nsnc2c1	none (no result: Rce1 inhib)
CC(=O)N(CC(C)(C)CC=C(C)C)c1ccccc1	Kir21 inh -5.9 | hERG ctr inactive | KCNK9 inh inactive | Kir21 ephys inh 9.4%
COc1cc(OC)c(OC)cc1CCC(C)NCCC(c1ccccc1)c1ccccc1 (configuration not stated)	Kir21 inh -11 | hERG ctr 68% | KCNK9 inh inactive | Kir21 ephys inh 5.1%
Cc1cc(OCC(=O)N2CCc3ccccc3C2)c(C)cc1Br	none
COc1ccc(CNCc2cccc(Oc3ccccc3)c2)cc1	Kir21 inh -14 | hERG ctr inactive | KCNK9 inh inactive | Kir21 ephys inh 85%
C=CCNCCCCOc1c(Cl)cc(C)cc1Br	Kir21 inh -9.3 | hERG ctr inactive | KCNK9 inh inactive | Kir21 ephys inh 48%
COc1cccc(C(C)NC(=S)NCc2ccc(F)cc2)c1 (configuration not stated)	Kir21 inh -6.82 | hERG ctr inactive | KCNK9 inh 31.0% | Kir21 ephys inh 43.3%
CC(C)c1cc(C(C)C)c(S(=O)(=O)N2c3ccccc3[C@@]3(Br)C[C@H]4C(=O)N[C@@H](Cc5ccccc5)C(=O)N4[C@@H]23)c(C(C)C)c1	none (no result: DNA FID counter, PfM18AAP inh)
CCOc1cc(/C=N/NC(=O)c2cccnc2)cc(Br)c1OCC(N)=O	none
Cc1ccc(S(=O)(=O)c2ccc([N+](=O)[O-])cn2)cc1	none
COc1cc(/C=C(\C#N)C(=O)N2CCOCC2)cc(Br)c1O	none (no result: Rce1 inhib)
CCOC(=O)c1cc(C)[nH]c1C	none
COc1ccc(NS(=O)(=O)c2ccc3c(c2)NC(=O)CO3)cc1	none
Cc1ccc2nc(Cl)c(CNCc3ccccc3)cc2c1	Kir21 inh -12 | hERG ctr inactive | KCNK9 inh inactive | Kir21 ephys inh inactive
O=C(NCCc1cccc(F)c1)C1CCC(=O)N(CCCc2ccccc2)C1 (configuration not stated)	none
Cc1cc(N2CCOCC2)nc(NCc2ccccc2)n1	none
Cc1cccc(C)c1NC(=O)C(C)N1CCCCC1 (configuration not stated)	none
O=C1CCc2cc(S(=O)(=O)Nc3ccccc3)cc3c2N1CCC3	none (no result: DNA FID counter, PfM18AAP inh)
NC(N)=N/N=C/c1ccc(OS(=O)(=O)c2ccccc2)cc1	Kir21 inh -10
CCOc1ccc(NC(C)c2cc(Cl)ccc2O)cc1 (configuration not stated)	none
CCOc1cc(C)c(Cl)cc1S(=O)(=O)NCc1ccco1	Kir21 inh -8 | hERG ctr inactive | KCNK9 inh inactive | Kir21 ephys inh 31%
CCc1nc(C)cn1S(=O)(=O)c1cc(Cl)c(OC)cc1Cl	Kir21 inh -10 | hERG ctr inactive | KCNK9 inh inactive | Kir21 ephys inh 51%
CC(C)CCN(Cc1ccco1)S(=O)(=O)c1csc(C(N)=O)c1	Kir21 inh -8.19 | hERG ctr inactive | KCNK9 inh inactive | Kir21 ephys inh 21.6%
CCN(CC)Cc1c(C(=O)N/N=C/c2ccccn2)nnn1-c1nonc1N	none
c1ccc(-c2nc(N3CCCCC3)nc3ccccc23)cc1	none
CCc1cccc(CC)c1NC(=O)CSc1nnc(C2CC2)n1C	none
CCc1nc(C)cn1S(=O)(=O)c1cc(Br)ccc1OC	Kir21 inh -8.9 | hERG ctr inactive | KCNK9 inh inactive | Kir21 ephys inh 64%
CC(C)CC(NS(=O)(=O)OCC(Cl)(Cl)Cl)c1ccccc1 (configuration not stated)	none
Nc1nnnn1/N=C/c1ccccc1OCc1ccc(Cl)cc1Cl	Rce1 inhib active
CCCCN(CCCNC(=O)CN1C(=O)COc2ccc(S(=O)(=O)N3CCC(C)CC3)cc21)Cc1ccccc1	Kir21 inh -5.7 | hERG ctr inactive | KCNK9 inh inactive | Kir21 ephys inh inactive
OCc1cc(C(O)CNCCCCCCOCCCCc2ccccc2)ccc1O (configuration not stated)	Kir21 inh -5.3 | hERG ctr inactive | KCNK9 inh inactive | Kir21 ephys inh 22.7%
COc1ccc(Br)cc1S(=O)(=O)N1CC(C)OC(C)C1 (configuration not stated)	Kir21 inh -6.2 | hERG ctr inactive | KCNK9 inh inactive | Kir21 ephys inh 26%
CCOc1cc(/C=C2\C(=O)ON=C2c2ccccc2)cc(Br)c1O	Kir21 inh -7.29
COc1cc(CNCc2cccs2)ccc1OCc1cccs1	Kir21 inh -5
CCc1cc2c(CN3CCN(Cc4ccccc4)CC3)cc(=O)oc2cc1O	Kir21 inh -6 | hERG ctr inactive | KCNK9 inh inactive | Kir21 ephys inh inactive
COC(=O)c1c(N2C(=O)[C@H]3[C@@H](C2=O)[C@]2(C(=O)Nc4ccc(C)cc42)N2CCC[C@@H]32)sc(C)c1C	none
COc1ccc(NC(=S)NCc2ccccc2Cl)c(OC)c1	none
O=C(NCCc1ccc(Cl)cc1)C1(c2ccccc2)CC1	Kir21 inh -9.5 | hERG ctr inactive | KCNK9 inh inactive | Kir21 ephys inh 44%
CC(CCc1ccc(O)cc1)NC1c2ccccc2-c2ccccc21 (configuration not stated)	Kir21 inh -14.5 | hERG ctr 60.0% | KCNK9 inh inactive | Kir21 ephys inh inactive
COC(=O)C1=C(CS(=O)(=O)c2ccc(OC)c(OC)c2)NC(=O)NC1c1ccc(O)c(OC)c1 (configuration not stated)	none
c1ccc(COc2ccc(OCCCNC3CCCC3)cc2)cc1	Kir21 inh -8.8 | hERG ctr 47.0% | KCNK9 inh inactive | Kir21 ephys inh 26.0%
COc1ccc(F)cc1S(=O)(=O)N1CC(C)CC(C)C1 (configuration not stated)	Kir21 inh -6.2 | hERG ctr inactive | KCNK9 inh inactive | Kir21 ephys inh 37%
COc1cc(NC(=O)c2cccc(F)c2)ccc1NC(=O)c1cc2ccccc2o1	none
Cc1cccc(NC(=O)c2cc(-c3cccnc3)nc3c(C)cccc23)n1	none
COc1cc(C(=O)OCC(=O)NCCC2=CCCCC2)ccc1OCC(C)C	none (no result: DNA FID counter, PfM18AAP inh)
COc1cc(OC)c(OC)cc1CNc1cc(C)ccc1OC	Kir21 inh -5.83 | hERG ctr inactive | KCNK9 inh inactive | Kir21 ephys inh 28.7%
COc1cc(CNCCc2ccc(F)cc2)ccc1OCc1ccc(Cl)nc1	Kir21 inh -8.19 | hERG ctr 59.0% | KCNK9 inh inactive | Kir21 ephys inh 56.2%
COc1ccc(Nc2nc(N3CCCC3)c3ccccc3n2)cc1	Kir21 inh -11 | hERG ctr inactive | KCNK9 inh inactive | Kir21 ephys inh 45.5%
Cn1ccnc1Sc1ccccc1[N+](=O)[O-]	none
O=C(CN1C(=O)COc2ccccc2C1=O)c1ccc2c(c1)OCCO2	none
CCCCN1CCc2c1nc1ccc(Br)cc1c2N	Kir21 inh -11.2 | hERG ctr inactive | KCNK9 inh inactive | Kir21 ephys inh 12.5%
O=[N+]([O-])c1ccc(Sc2nccn2Cc2ccccc2)c([N+](=O)[O-])c1	Kir21 inh -7.19 | hERG ctr inactive | KCNK9 inh inactive | Kir21 ephys inh 34.7%
CN(C)CCOCCOc1ccc(Cl)cc1C(C)(C)C	Kir21 inh -6 | hERG ctr 47% | KCNK9 inh inactive | Kir21 ephys inh 37%

Screening data (PubChem)
